# Records with an inconclusive call do not appear. Calls of active or inactive are those of the source. Unless noted, calls follow the shape of the full dose curve.
# Assay: Cytotoxicity counterscreen for inhibitors of SARS-CoV-2 cell entry (AID 1645845); also: nearly all actives have a fitted effect of over 50% in size; as to activity change, negative = cytotoxicity: % is scaled to controls: 0 for no effect and ±100 for the full control effect
# Conditions: cell viability (SARS-CoV-2 entry assay cells); series mostly up to 57.1 µM; activity change, negative = cytotoxicity: at the top concentration
# Summary of the method: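 48 h compound treatment (after 1 h preincubation), HEK293-ACE2 cells, 37 C/5% CO2; ATP luminescence endpoint; normalized to cell wells and media blanks.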
Compound,"activity change, negative = cytotoxicity",outcome
C[C@](O)(COc1ccc(C#N)cc1)C(=O)Nc1ccc(C#N)c(C(F)(F)F)c1,-21% (inactive),–
O=[N+]([O-])/N=C1\NCCN1Cc1ccc(Cl)nc1,–,inactive
CC(C)(C)c1cnc(CSc2cnc(NC(=O)C3CCNCC3)s2)o1,-28.6% (inactive),–

# Assay: Primary qHTS to identify inhibitors of SARS-CoV-2 cell entry (AID 1645846); also: nearly all actives have a fitted effect of over 45% in size
# Conditions: SARS-CoV-2 pseudovirus cell entry assay, luminescence; activity change, negative = inhibition: at 57.1 µM (top of the series) unless noted; series mostly up to 57.1 µM
# Summary of the method: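 Data are normalized to wells receiving SARS-CoV-2-S pseudoparticles and those given bald particles. Entry signal was luciferase luminescence in stable hACE2 Expi293F cells, 48 hr post-infection, after 1 hr compound pretreatment.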
Compound,"activity change, negative = inhibition [%]",outcome
O=C(O)CNC(=O)c1c(O)c2ccccc2n(Cc2ccccc2)c1=O,2.25,–
O=c1cccc2n1CC1CNC[C@H]2C1,-15.2,–
C#CC1(O)CCC2C3CCC4=CC(=O)CCC4(C)C3CCC21C (configuration not stated),-0.771,–
CCOC(=O)Nc1ccc(NCc2ccc(F)cc2)cc1N,2.18,–
COC(=O)c1cncn1C(C)c1ccccc1 (configuration not stated),–,inactive
O=C1C=CC[C@@H]2[C@H]3CCCN4CCC[C@@H](CN12)[C@@H]34,–,inactive
CN1[C@H]2CC(O)C[C@H]1[C@H]1O[C@H]12 (some centres not stated),0.905,–
CN[C@@H]1Cc2cccc3[nH]c(=O)n(c23)C1,4.06,–
CC(C)(C)c1cc(C=C(C#N)C#N)cc(Br)c1O,–,inactive
O=C(O)COc1ccccc1,–,inactive
CC1=C(C/C=C(\C)CCC[C@H](C)CCC[C@H](C)CCCC(C)C)C(=O)c2ccccc2C1=O,–,inactive
COC1=C[C@@H]2[C@@H]3Cc4ccc(OC)c(O)c4[C@]2(CCN3C)CC1=O,-15.7,–
COC(=O)[C@@H](N)CCCN=C(N)N[N+](=O)[O-],-1.1,–
O=S(=O)(F)Cc1ccccc1,-1.91,–
O=C(NCC1CCOCC1)c1cnc(Nc2ccc(Cl)cc2Cl)nc1C(F)(F)F,-4.18,–
Cc1cc(O)ccc1Cl,–,inactive
CC[N+]1(CCOC(=O)C(O)(c2ccccc2)c2ccccc2)CCCCC1,-23.2,–
CCCC[N+]1(C)[C@H]2CC(OC(=O)[C@H](CO)c3ccccc3)C[C@H]1[C@H]1O[C@H]12 (some centres not stated),-13.1,–
c1ccc2c(CN3CCNCC3)cccc2c1,-23.2,–
CN(C)NC(=O)CCC(=O)O,-24.7,–
O=C(Oc1ccc([N+](=O)[O-])cc1)N1CCC(C(O)(c2ccc3c(c2)OCO3)c2ccc3c(c2)OCO3)CC1,-17.3,–
C[C@]12CC[C@@H]3[C@@H](CCC4=CC(=O)CC[C@@H]43)[C@@H]1CC[C@@H]2OC(=O)CCc1ccccc1,-12.2,–
CC(=O)Nc1ccc(OC[C@](C)(O)C(=O)Nc2ccc([N+](=O)[O-])c(C(F)(F)F)c2)cc1,0.0964,–
C[C@](O)(COc1ccc(C#N)cc1)C(=O)Nc1ccc(C#N)c(C(F)(F)F)c1,-12.9,–
O=[N+]([O-])/N=C1\NCCN1Cc1ccc(Cl)nc1,-0.0091,–

# Assay: VSVG counterscreen qHTS to identify inhibitors of SARS-CoV-2 cell entry (AID 1645847); also: potency is read from the fitted curve at half-maximal effect; nearly all actives have a fitted effect of over 65% in size
# Conditions: VSV-G pseudotyped particle entry, luciferase; series mostly up to 57.2 µM; activity change, negative = inhibition: at the top concentration
# Summary of the method: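 Counterscreen using VSV-G (not spike) pseudotyped MLV particles on ACE2-expressing Expi293F cells after 1 h compound preincubation; infection ran 48 h at 37 °C. Data normalized to VSV-G PP and bald-PP wells.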
row,Compound,Potency
1,COc1cc([C@@H]2c3cc4c(cc3[C@@H](O)C3COC(=O)C32)OCO4)cc(OC)c1O (some centres not stated),541 nM (active)
2,O=C(c1cc(Cc2n[nH]c(=O)c3ccccc23)ccc1F)N1CCN(C(=O)C2CC2)CC1,21500 nM (active)
3,COc1cc2nccc(Oc3ccc(NC(=O)C4(C(=O)Nc5ccc(F)cc5)CC4)cc3)c2cc1OC,8570 nM (active)
4,COc1cc(Nc2ncc3c(n2)-c2ccc(Cl)cc2C(c2c(F)cccc2OC)=NC3)ccc1C(=O)O,108 nM (active)
5,O=c1[nH]c(-c2ccc(C(F)(F)F)cc2)nc2c1CSCC2,1920 nM (active)
6,CC(=O)c1c(C)c2cnc(Nc3ccc(N4CCNCC4)cn3)nc2n(C2CCCC2)c1=O,6810 nM (active)
7,CC(C)(C)c1cnc(CSc2cnc(NC(=O)C3CCNCC3)s2)o1,1920 nM (active)

# Assay: Primary qHTS for inhibitors of nuclear receptor binding SET domain protein 2 (NSD2) in an isogenic RCH-ACV NSD2 p.E1099K mutant (9B) (AID 1645876; active = well fitted inhibition curve with a large enough effect; also: nearly all actives have a fitted effect of over 70% in size; also: potency is read from the fitted curve at half-maximal effect; as to activity change, negative = viability loss: % is scaled to controls: 0 for no effect and ±100 for the full control effect)
# Conditions: RCH-ACV (leukaemia line) NSD2 E1099K (9B) viability, CellTiter-Glo, 72 h; series mostly up to 44.9 µM; activity change, negative = viability loss: at the top concentration
Compound,"activity change, negative = viability loss",Potency,outcome
O=C(O)CNC(=O)c1c(O)c2ccccc2n(Cc2ccccc2)c1=O,-15.1% (inactive),–,–
O=c1cccc2n1CC1CNC[C@H]2C1,-3.6% (inactive),–,–
C#CC1(O)CCC2C3CCC4=CC(=O)CCC4(C)C3CCC21C (configuration not stated),0.982% (inactive),–,–
O=c1[nH]c2ccccc2n1C1CCN(Cc2ccc(-c3[nH]c4cc5ncnc5cc4nc3-c3ccccc3)cc2)CC1,–,2950 nM (active),–
COc1cc([C@@H]2c3cc4c(cc3[C@@H](O)C3COC(=O)C32)OCO4)cc(OC)c1O (some centres not stated),–,417 nM (active),–
CSCC[C@@H](NC(=O)[C@@H](Cc1ccccc1)NC(=O)CNC(=O)CNC(=O)[C@@H](N)Cc1ccc(O)cc1)C(=O)O,–,–,inactive
COC(=O)c1cncn1C(C)c1ccccc1 (configuration not stated),-10.9% (inactive),–,–
O=C1C=CC[C@@H]2[C@H]3CCCN4CCC[C@@H](CN12)[C@@H]34,0.882% (inactive),–,–
CN1[C@H]2CC(O)C[C@H]1[C@H]1O[C@H]12 (some centres not stated),–,–,inactive
CN[C@@H]1Cc2cccc3[nH]c(=O)n(c23)C1,3.91% (inactive),–,–
CC(C)(C)c1cc(C=C(C#N)C#N)cc(Br)c1O,-24.9% (inactive),–,–
CCN1C[C@]2(OC(=O)c3ccccc3NC(C)=O)CC[C@H](OC)[C@@]34[C@H]5CC6[C@@H](OC)C[C@](O)(C(C[C@@H]23)[C@@H]14)[C@@]5(O)[C@@H]6OC,6.62% (inactive),–,–
O=C(O)COc1ccccc1,–,–,inactive
COC1=C[C@@H]2[C@@H]3Cc4ccc(OC)c(O)c4[C@]2(CCN3C)CC1=O,4.82% (inactive),–,–
COC(=O)[C@@H](N)CCCN=C(N)N[N+](=O)[O-],4.79% (inactive),–,–
O=S(=O)(F)Cc1ccccc1,–,–,inactive
O=C(NCC1CCOCC1)c1cnc(Nc2ccc(Cl)cc2Cl)nc1C(F)(F)F,5.08% (inactive),–,–
Cc1cc(O)ccc1Cl,-6.38% (inactive),–,–
CC[N+]1(CCOC(=O)C(O)(c2ccccc2)c2ccccc2)CCCCC1,–,–,inactive
CCCC[N+]1(C)[C@H]2CC(OC(=O)[C@H](CO)c3ccccc3)C[C@H]1[C@H]1O[C@H]12 (some centres not stated),–,–,inactive
c1ccc2c(CN3CCNCC3)cccc2c1,–,–,inactive
COc1ccc(N(C(=O)Oc2c(C)cccc2C)c2ccnc(Nc3ccc(N4CCN(C)CC4)cc3)n2)c(OC)c1,–,4680 nM (active),–
CN(C)NC(=O)CCC(=O)O,-8.34% (inactive),–,–
O=C(Oc1ccc([N+](=O)[O-])cc1)N1CCC(C(O)(c2ccc3c(c2)OCO3)c2ccc3c(c2)OCO3)CC1,–,inactive,–
C[C@]12CC[C@@H]3[C@@H](CCC4=CC(=O)CC[C@@H]43)[C@@H]1CC[C@@H]2OC(=O)CCc1ccccc1,-12.1% (inactive),–,–
C[C@](O)(COc1ccc(C#N)cc1)C(=O)Nc1ccc(C#N)c(C(F)(F)F)c1,–,20900 nM (active),–
O=[N+]([O-])/N=C1\NCCN1Cc1ccc(Cl)nc1,3.18% (inactive),–,–

# — PubChem BioAssay (NCATS)
